# Laboratory results reported in the supplement of paper PMC8728848.
# The full list was thinned out, with the strongest signals kept by preference.
# Tests used:
# Experiment in all cases: glycan array binding signal (z-score within array); higher = stronger binding
# [1] = tested on: Neu5Ac(a2-3)Gal; settings: glycan notation: IUPAC condensed, linker removed
# Summary of the method: (§1)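 Arrays were curated from the Consortium for Functional Glycomics database, 3228 in total, and kept only where the protein sequence was available. Binding is expressed as a within-array Z-score. This score was averaged across arrays of the same protein sequence at different concentrations or buffers and across linkers, and negative values can be read as non-binding.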
# [2] = tested on: Neu5Ac(a2-3)[Neu5Ac(a2-6)]GalNAc; settings: glycan notation: IUPAC condensed, linker removed
# Summary of the method: as §1
# [3] = tested on: Neu5Ac(a2-3)GalNAc; settings: glycan notation: IUPAC condensed, linker removed
# Summary of the method: as §1
# [4] = tested on: Neu5Ac(a2-3)[GalNAc(b1-4)]Gal(b1-4)GlcNAc(b1-3)GalNAc; settings: glycan notation: IUPAC condensed, linker removed
# Summary of the method: as §1
# [5] = tested on: Neu5Ac(a2-3)[GalNAc(b1-4)]Gal(b1-4)GlcNAc; settings: glycan notation: IUPAC condensed, linker removed
# Summary of the method: as §1
# [6] = tested on: Neu5Ac(a2-3)GalNAc(b1-4)GlcNAc; settings: glycan notation: IUPAC condensed, linker removed
# Summary of the method: as §1
# [7] = tested on: Neu5Ac(a2-6)Gal(b1-4)GlcNAc(b1-2)Man(a1-3)[Gal(b1-4)GlcNAc(b1-2)Man(a1-6)]Man(b1-4)GlcNAc(b1-4)GlcNAc; settings: glycan notation: IUPAC condensed, linker removed
# Summary of the method: as §1
# [8] = tested on: Neu5Ac(a2-3)Gal6S(b1-4)[Fuc(a1-3)]GlcNAc; settings: glycan notation: IUPAC condensed, linker removed
# Summary of the method: as §1
# [9] = tested on: Neu5Ac(a2-6)Gal(b1-3)GlcNAc(b1-3)[Gal(b1-4)GlcNAc(b1-6)]Gal(b1-4)Glc; settings: glycan notation: IUPAC condensed, linker removed; mutation: R125K
# Summary of the method: as §1
# [10] = tested on: Neu5Ac(a2-3)[GalNAc(b1-4)]Gal(b1-4)Glc; settings: glycan notation: IUPAC condensed, linker removed
# Summary of the method: as §1
# C3b (Homo sapiens), P01024, sequence (P01024 23-667): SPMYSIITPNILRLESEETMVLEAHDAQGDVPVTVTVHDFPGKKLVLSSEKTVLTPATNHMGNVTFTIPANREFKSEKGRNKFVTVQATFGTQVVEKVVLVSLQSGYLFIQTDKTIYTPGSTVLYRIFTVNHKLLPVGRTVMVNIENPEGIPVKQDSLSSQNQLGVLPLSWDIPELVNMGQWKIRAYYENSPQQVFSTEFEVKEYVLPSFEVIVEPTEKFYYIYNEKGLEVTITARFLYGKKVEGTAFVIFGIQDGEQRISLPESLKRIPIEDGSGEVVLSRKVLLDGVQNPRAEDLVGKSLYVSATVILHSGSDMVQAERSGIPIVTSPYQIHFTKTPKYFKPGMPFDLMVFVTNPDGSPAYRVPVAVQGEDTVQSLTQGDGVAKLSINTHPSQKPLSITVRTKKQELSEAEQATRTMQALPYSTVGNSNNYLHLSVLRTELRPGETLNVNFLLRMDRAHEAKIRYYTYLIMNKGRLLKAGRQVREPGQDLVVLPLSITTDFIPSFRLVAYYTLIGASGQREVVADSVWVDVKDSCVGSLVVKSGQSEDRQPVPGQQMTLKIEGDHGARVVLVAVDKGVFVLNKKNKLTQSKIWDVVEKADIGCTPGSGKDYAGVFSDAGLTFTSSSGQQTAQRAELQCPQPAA
# CHI3L1 (Homo sapiens), P36222, sequence (P36222 whole entry): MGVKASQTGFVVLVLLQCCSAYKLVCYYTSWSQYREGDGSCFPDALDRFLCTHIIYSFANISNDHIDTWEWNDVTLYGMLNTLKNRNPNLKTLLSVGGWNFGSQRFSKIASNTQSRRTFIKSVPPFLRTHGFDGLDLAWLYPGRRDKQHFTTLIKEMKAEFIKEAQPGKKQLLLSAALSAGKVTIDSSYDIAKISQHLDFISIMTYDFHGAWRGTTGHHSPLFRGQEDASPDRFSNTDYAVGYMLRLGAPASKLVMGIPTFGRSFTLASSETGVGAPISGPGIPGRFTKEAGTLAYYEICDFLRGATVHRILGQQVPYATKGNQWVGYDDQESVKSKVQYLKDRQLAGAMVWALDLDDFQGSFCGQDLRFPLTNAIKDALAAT
# 6RG (Lolium perenne), sequence (chain, as listed by the source): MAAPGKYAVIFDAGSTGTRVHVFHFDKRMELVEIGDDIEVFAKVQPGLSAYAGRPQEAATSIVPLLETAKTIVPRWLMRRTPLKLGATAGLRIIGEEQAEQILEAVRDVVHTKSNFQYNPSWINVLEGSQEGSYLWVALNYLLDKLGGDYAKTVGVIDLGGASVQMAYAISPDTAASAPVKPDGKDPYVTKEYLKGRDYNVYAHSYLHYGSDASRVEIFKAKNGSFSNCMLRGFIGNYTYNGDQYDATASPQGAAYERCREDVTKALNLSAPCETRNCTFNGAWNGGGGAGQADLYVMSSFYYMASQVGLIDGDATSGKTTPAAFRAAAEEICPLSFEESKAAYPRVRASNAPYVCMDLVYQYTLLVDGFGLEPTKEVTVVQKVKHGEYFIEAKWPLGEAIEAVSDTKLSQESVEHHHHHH
# wLAT-1A (Homo sapiens), Q01650, sequence (Q01650 whole entry): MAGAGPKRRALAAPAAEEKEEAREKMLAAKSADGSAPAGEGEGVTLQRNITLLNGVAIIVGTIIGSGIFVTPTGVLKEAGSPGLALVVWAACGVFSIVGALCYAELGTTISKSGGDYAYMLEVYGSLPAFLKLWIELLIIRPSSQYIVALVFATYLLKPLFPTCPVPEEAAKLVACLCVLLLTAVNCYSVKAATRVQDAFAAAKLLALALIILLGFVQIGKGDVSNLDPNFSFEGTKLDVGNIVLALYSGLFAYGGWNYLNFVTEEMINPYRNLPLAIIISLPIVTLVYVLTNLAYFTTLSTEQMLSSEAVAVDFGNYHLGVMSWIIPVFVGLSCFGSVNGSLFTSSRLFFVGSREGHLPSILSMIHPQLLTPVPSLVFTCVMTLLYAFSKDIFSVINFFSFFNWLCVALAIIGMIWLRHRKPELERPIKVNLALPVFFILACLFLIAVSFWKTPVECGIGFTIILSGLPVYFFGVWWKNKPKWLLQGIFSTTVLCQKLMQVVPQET
# 6RG (Lolium perenne), B9U140, sequence (B9U140 entry or part of it): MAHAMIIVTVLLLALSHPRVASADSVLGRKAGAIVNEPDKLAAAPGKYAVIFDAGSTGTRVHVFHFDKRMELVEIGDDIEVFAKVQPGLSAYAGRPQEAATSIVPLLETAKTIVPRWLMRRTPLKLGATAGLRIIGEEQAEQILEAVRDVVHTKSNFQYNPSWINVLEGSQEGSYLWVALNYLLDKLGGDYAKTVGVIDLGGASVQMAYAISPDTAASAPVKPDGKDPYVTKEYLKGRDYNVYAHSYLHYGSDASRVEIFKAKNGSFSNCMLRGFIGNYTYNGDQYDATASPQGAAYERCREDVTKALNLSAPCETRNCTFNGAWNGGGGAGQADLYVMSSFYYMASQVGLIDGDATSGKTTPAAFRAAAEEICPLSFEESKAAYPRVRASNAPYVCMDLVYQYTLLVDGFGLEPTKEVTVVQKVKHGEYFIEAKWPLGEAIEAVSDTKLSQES
# PILRb (Mus musculus), Q2YSF2, sequence (Q2YSF2 entry or part of it): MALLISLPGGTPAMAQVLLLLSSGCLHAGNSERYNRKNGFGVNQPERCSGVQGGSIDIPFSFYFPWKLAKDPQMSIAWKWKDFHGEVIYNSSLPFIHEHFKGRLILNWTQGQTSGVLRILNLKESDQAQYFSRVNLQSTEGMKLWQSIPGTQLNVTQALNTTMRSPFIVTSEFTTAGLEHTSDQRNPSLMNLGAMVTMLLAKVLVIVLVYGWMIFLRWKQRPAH
# Regenerating Gene IV (Homo sapiens), Q9BYZ8, sequence (Q9BYZ8 whole entry, looked up): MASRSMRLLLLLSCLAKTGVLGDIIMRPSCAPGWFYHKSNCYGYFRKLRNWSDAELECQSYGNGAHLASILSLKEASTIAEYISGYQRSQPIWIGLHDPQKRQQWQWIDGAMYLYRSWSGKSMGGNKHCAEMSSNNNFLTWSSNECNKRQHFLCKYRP
# Neurocan (Homo sapiens), O14594, sequence (O14594 other isoform, or with tags, fused parts or gaps): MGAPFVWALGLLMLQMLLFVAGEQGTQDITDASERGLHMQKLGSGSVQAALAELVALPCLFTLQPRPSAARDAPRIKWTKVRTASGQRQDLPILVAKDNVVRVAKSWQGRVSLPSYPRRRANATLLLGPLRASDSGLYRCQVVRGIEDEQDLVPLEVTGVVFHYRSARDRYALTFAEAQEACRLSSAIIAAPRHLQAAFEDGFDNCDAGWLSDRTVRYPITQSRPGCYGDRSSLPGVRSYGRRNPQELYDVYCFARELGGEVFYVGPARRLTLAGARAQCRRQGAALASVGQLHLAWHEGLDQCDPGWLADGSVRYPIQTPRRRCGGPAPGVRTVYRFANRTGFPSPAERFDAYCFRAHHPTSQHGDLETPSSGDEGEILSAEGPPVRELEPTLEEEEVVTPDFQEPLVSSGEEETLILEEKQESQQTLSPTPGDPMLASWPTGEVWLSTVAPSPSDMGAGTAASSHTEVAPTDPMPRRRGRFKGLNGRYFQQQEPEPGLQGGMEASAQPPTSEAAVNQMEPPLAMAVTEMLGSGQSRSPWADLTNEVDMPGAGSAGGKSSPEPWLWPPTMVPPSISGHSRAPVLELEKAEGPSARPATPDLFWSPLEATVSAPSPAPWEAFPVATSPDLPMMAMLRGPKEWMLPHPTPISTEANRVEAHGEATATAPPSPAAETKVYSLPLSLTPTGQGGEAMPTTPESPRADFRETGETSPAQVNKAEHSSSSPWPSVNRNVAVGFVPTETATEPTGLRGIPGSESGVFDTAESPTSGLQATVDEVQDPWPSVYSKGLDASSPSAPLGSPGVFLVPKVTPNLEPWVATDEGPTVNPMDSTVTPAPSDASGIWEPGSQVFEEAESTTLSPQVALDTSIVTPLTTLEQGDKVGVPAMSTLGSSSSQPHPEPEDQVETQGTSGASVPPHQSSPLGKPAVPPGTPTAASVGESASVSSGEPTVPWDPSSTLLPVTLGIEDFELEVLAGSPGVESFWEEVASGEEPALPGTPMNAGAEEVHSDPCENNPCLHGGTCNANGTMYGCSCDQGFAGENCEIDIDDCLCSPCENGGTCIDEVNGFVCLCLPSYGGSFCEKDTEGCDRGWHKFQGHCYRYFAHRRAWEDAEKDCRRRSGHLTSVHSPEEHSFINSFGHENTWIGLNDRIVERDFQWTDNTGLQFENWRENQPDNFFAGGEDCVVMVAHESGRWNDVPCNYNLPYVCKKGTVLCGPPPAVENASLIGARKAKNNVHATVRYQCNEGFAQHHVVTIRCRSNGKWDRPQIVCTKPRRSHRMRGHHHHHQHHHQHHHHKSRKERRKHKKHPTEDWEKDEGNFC
substance,measurement,setting,value
6RG (Lolium perenne),glycan array binding signal (z-score),[1],-0.339
same,glycan array binding signal (z-score),[2],-0.349
MpAFP RI GFP (Marinomonas primoryensis),glycan array binding signal (z-score),[3],2.97
"Neurocan (Homo sapiens), O14594",glycan array binding signal (z-score),[4],-0.87
"PILRb (Mus musculus), Q2YSF2",glycan array binding signal (z-score),[5],-0.329
"C3b (Homo sapiens), P01024",glycan array binding signal (z-score),[6],1.01
same,glycan array binding signal (z-score),[5],-0.304
same,glycan array binding signal (z-score),[7],-0.286
"6RG (Lolium perenne), B9U140",glycan array binding signal (z-score),[2],-0.334
"wLAT-1A (Homo sapiens), Q01650",glycan array binding signal (z-score),[2],0.503
same,glycan array binding signal (z-score),[7],-0.898
"CHI3L1 (Homo sapiens), P36222",glycan array binding signal (z-score),[8],-0.117
same,glycan array binding signal (z-score),[3],-0.131
"Siglec-8 (Homo sapiens), Q9NYZ4",glycan array binding signal (z-score),[8],15
same,glycan array binding signal (z-score),[6],-0.069
same,glycan array binding signal (z-score),[9],-0.472
"Regenerating Gene IV (Homo sapiens), Q9BYZ8",glycan array binding signal (z-score),[10],0.356
